According to PMC5540273 (PLoS ONE, 2017):

Legend:
Conditions in all cases: concentration: 1 μM,replicates: in singlicate; n = 1
[1] = system: FGFR1
[2] = system: FGFR2
[3] = system: FGFR3
[4] = system: FGFR4
[5] = system: FGR
[6] = system: FLT1
[7] = system: FLT3-autoinhibited
[8] = system: FLT3
[9] = system: FLT4
[10] = system: FRK
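Also: KINOMEscan kinase panel screen.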

Compound	%Inh [1] [%]	%Inh [2] [%]	%Inh [3] [%]	%Inh [4] [%]	%Inh [5] [%]	%Inh [6] [%]	%Inh [7] [%]	%Inh [8] [%]	%Inh [9] [%]	%Inh [10] [%]
Cc1n[nH]c2ccc(-c3cc(OC[C@@H](N)Cc4ccccc4)cnc3-c3ccoc3)cc12.O=C(O)C(F)(F)F.O=C(O)C(F)(F)F [GSK507358]	0	0	0	0	45	2	0	0	5	0
Cl.Cl.NC[C@H](Cc1ccc(C(F)(F)F)cc1)NC(=O)c1cc(Br)c(-c2ccnc3[nH]ccc23)s1 [GSK1487252]	14	17	24	57	31	62	23	63	54	15
CC(C)N1C(=O)Cc2cc(Nc3ncc(C(F)(F)F)c(NCc4cccc(S(C)(=O)=O)c4)n3)ccc21	38	52	43	16	5	62	57	97.6	89	0
CNC(=O)c1ccccc1Sc1ccc2c(/C=C/c3ccccn3)n[nH]c2c1	–	86	81	12	85	99.6	15	0	100	0
Cc1cc(C(=O)Nc2ccc(Oc3ccc4nc(NC(=O)C5CC5)cn4n3)cc2)nn1-c1ccccc1	21	28	7	13	59	88	18	97.5	94	0
C[C@@H](Oc1cc(-c2cnn(C3CCNCC3)c2)cnc1N)c1c(Cl)ccc(F)c1Cl	22	0	24	0	46	28	31	40	4	36
CCn1c(-c2nonc2N)nc2c(C#CC(C)(C)O)nc(OCCN)cc21.Cl.Cl [GSK902056]	0	100	7	0	30	16	0	0	0	6
Cc1ccc2c(-c3ccncc3)c(-c3ccc(F)cc3)nn2c1.Cl [GW461484]	14	12	4	4	0	5	0	37	0	20
CCN(CC)CCCCNc1ncc2cc(-c3c(Cl)cccc3Cl)c(NC(=O)NC(C)(C)C)nc2n1	98.6	96.4	95.5	28	90.3	99	24	98.1	83	96.2
CCN(CC)CCOc1ccc(Nc2ncc3cc(-c4c(Cl)cccc4Cl)c(=O)n(C)c3n2)cc1 [SB-601273]	99.9	100	100	97.9	100	99	65	98.7	95.8	100
CC(C)Nc1cc(-c2ccc3c(N)n[nH]c3c2)nc(N)n1 [GSK2221681]	20	0	5	5	3	18	0	0	14	3
Cl.Cl.Nc1nc(-c2ccc3c(N)n[nH]c3c2)cc(N2CCCC(NC(=O)c3ccccc3)C2)n1 (stereo not drawn) [GSK2286775]	0	0	11	0	8	16	2	0	0	0
O=C(NCCCN1CCOC1=O)c1cnc(NCc2cc(Cl)ccc2Cl)nc1NC1CCCC1	10	24	19	13	29	6	0	21	5	18
C[C@H]1Oc2cc(cnc2N)-c2c(nn(C)c2C#N)CN(C)C(=O)c2ccc(F)cc21	12	26	0	0	33	0	0	26	0	92
NC(=O)c1cc(-c2ccccc2)cc2c(C3CCNCC3)c[nH]c12 [GSK301362]	32	19	3	9	14	37	25	47	12	2
C[C@@H]1CCN(C(=O)CC#N)C[C@@H]1N(C)c1ncnc2[nH]ccc12	0	0	0	0	1	0	0	0	0	0
CN(C)CC(O)COc1ccc(Nc2nccc(-c3cnn4nc(N5CCOCC5)ccc34)n2)cc1 (stereo not drawn) [GW767488]	2	6	3	1	93.5	11	40	58	24	0
CN(C)CCOc1ccc(-c2cc(-c3c[nH]nc3-c3ccccn3)ccn2)cc1 [GW835314]	47	17	31	8	7	0	35	59	11	10
O=C(NCCNc1ccnc(NCc2ccc(F)cc2)n1)c1cc2ccccc2s1 [GSK1379944]	6	10	20	79	29	27	0	0	1	15
Cc1ccc(-n2nc(C(C)(C)C)cc2NC(=O)Nc2ccc(OCCN3CCOCC3)c3ccccc23)cc1 [GW839464]	–	2	0	0	–	67	0	29	58	48
C=CC(=O)Nc1cc2c(Nc3ccc(F)c(Cl)c3)ncnc2cc1OCCCN1CCOCC1 [GW781483]	0	0	0	0	14	15	2	27	0	30
Nc1nc(Nc2ccccc2)cc(-c2ccc3c(N)n[nH]c3c2)n1 [GSK2225749]	17	10	18	0	0	10	19	2	9	0
Cc1cc2cn[nH]c2cc1-c1cccc2c(N)c(C(N)=O)nnc12	35	0	0	0	50	0	19	10	2	31
COc1ccc(C[C@@H](CN)NC(=O)c2cc(Br)c(-c3ccnc4[nH]ccc34)s2)cc1.Cl.Cl [GSK1389063]	95.8	83	69	93.2	53	82	42	98	73	29
Cl.Oc1cc(-c2nc(-c3ccccc3)[nH]c2-c2ccncc2)ccc1Cl [SB-386023]	6	2	0	0	56	2	0	12	8	73
Cl.Cl.NC[C@H](CC1CCCCC1)NC(=O)c1cc(Br)c(-c2ccnc3[nH]ccc23)s1 [GSK1581427]	35	18	13	16	33	39	8	68	22	19
Cc1occc1-c1nc(N)c(OC[C@@H](N)Cc2c[nH]c3ccccc23)cc1-c1cc2c(C)n[nH]c2cn1 [GSK1660450]	49	4	0	0	91.6	31	0	0	25	75
